Screens from PubChem.
Most compounds without a hit are left out; they make up all but 4.2% or so of the library.
VDR inhibitor: vitamin D3 receptor (human) inhibition; VDR-SRC2-3 peptide fluorescence polarization, 2 h; Potency, µM, inactives show max response, negative = inhibition, actives largely listed as inhibitors; 400,000 compounds, 0.93% hits; AID 504847; further: potency means the concentration at half of the fitted maximal effect
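Compounds are added to VDR with labelled SRC2-3 coactivator peptide and held 2 h at room temperature. Inhibition of the VDR–peptide interaction is then read as a change in fluorescence polarization.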
PLK1 PBD inh: PLK1 (human) polo-box domain binding inhibition; P53350; Plk1 PBD binding of FITC phosphopeptide, fluorescence polarization; Potency, µM, inactives show max response, negative = inhibition, usual class: inhibitors; 360,000 compounds, 2.8% hits; AID 720504; further: potency means the concentration at half of the fitted maximal effect; series mostly up to about 57 µM; nearly all actives have a fitted effect of over 65% in size
ALOX12 inh: ALOX12 (human) lipoxygenase inhibition; purified 12hLO, xylenol orange hydroperoxide absorbance; Potency, µM (highest dose often 108 µM), inactives show at the highest dose activity change, negative = inhibition, actives largely listed as inhibitors; 580,000 compounds, 1.1% hits; AID 1671190; further: potency means the concentration at half of the fitted maximal effect
Target sequence (P18054 whole entry, looked up): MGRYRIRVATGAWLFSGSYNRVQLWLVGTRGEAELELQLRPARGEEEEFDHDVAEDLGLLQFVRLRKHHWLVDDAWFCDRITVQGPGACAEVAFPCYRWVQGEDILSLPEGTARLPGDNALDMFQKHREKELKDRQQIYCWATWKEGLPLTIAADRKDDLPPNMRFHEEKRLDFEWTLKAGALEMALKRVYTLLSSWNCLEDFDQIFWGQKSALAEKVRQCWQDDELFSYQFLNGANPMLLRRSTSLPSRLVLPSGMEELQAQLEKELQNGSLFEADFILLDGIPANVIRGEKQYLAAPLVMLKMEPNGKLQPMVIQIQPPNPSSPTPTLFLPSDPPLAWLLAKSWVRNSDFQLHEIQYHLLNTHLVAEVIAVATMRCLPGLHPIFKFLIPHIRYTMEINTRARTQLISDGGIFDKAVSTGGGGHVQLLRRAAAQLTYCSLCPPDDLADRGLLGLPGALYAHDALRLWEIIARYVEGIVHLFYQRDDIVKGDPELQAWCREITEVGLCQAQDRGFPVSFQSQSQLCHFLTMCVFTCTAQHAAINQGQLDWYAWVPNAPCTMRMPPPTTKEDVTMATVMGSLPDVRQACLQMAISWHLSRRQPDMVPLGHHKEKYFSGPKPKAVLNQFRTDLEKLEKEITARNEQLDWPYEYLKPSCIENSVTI
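Purified human 12hLO at 150 nM in 25 mM Hepes, 0.01% Triton X-100, pH 7.0, preincubated 15 min at room temperature with compound. Reaction started with 40 uM arachidonic acid, 30 min at room temperature. Hydroperoxide measured by Fe-xylenol orange, 573/405 nm absorbance ratio.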
Sfp inh: blocks B. subtilis Sfp PPTase activity; Biochemical Sfp PPTase activity, qHTS; Potency, µM, inactives show largest response in the series, negative = inhibition, actives largely listed as inhibitors; 310,000 compounds, 3.5% hits;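 further: the enzyme is Sfp with the accession as filed and its product quenches rhodamine fluorescence; potency means the concentration at half of the fitted maximal effect; 0% = enzyme reaction without inhibitor and -100% = no enzyme wells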
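With Hepes-Na pH 7.6 buffer containing 10 mM MgCl2, Sfp (15 nM) modified BHQ-2-YbbR (12.5 uM) using rhodamine-CoA (5 uM). Two reads 30 minutes apart at 525/598 nm yielded each well's rate.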
Sfp PPTase conf: Sfp phosphopantetheinyl transferase inhibition, confirmation. shares compounds with Sfp inh. Sfp PPTase enzymatic assay, qHTS titration. Potency, µM (top dose mostly 114 µM), without a hit: top-dose activity change, negative = inhibition, actives largely listed as inhibitors. 380 compounds, 79% hits;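 further: potency means the concentration at half of the fitted maximal effect; plate controls were uninhibited Sfp reaction for no effect and no enzyme control for full effect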
Sfp gel assay: Blocks Sfp PPTase activity, gel read-out. Potency, µM, actives largely listed as inhibitors. 210 compounds, 20% hits. purified Sfp, gel-based phosphopantetheinylation read-out. shares compounds with Sfp inh;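 active means potency below 100 µM; inconclusive means dose-dependent response but potency above 100 µM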;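 further: band intensities scaled against SCH202676 control wells before curve fitting; potency is an IC50 for inhibitors of Sfp transfer activity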
* hit, by the source's call; i = inactive; ? = inconclusive; / = no result given; ! = a repeat was not active; [ ] = remark or other dose. Unless noted, the call rests on the fitted dose curve; in most records, active means well fitted curve in the direction sought with a large enough effect; inconclusive means small, poorly fitted or top-dose-only effect, or another doubt; inactive means no such curve, though single readings can be large; an effect the other way counts as inactive or inconclusive. Unless noted, on the % scale 0 is the no-effect control and ±100 the full control effect.

SMILES	VDR inhibitor	PLK1 PBD inh	ALOX12 inh	Sfp inh	others
Cc1ccc(-n2c(=S)[nH]c3ccc(C)cc3c2=O)cc1	/	1%	-1%	/
O=c1c2ccccc2nc(-c2ccccc2)n1-c1cccc(O)c1	-11%	2%	4%	-4%
c1nc[n]([Sn]([CH]2CCCCC2)([CH]2CCCCC2)[CH]2CCCCC2)n1	50µM*	/	/	?
Cc1ccc(OCCn2cccc2/C=C2/C(=O)NC(=O)N(Cc3ccco3)C2=O)cc1	-12%	2.7µM*	35µM*	?
COc1ccc2c(c1)C1(CCN(C(=O)Nc3ccc4c(c3)OCO4)C1)C(=O)N2 (configuration not stated)	/	/	35%	/
COC(=O)C1=C(c2ccc(-c3ccccc3)c(F)c2)C[C@@H]2CC[C@H]1N2C(=O)NCCOc1ccccc1	-7%	-19%	5%	/
C=C(C)[C@H]1CN[C@H](C(=O)O)[C@H]1CC(=O)O	-1%	0%	?	40µM*!	Sfp PPTase conf=12%;Sfp gel assay=i
CCCCCN1C(=O)c2ccccc2[C@@]2(C(=O)OCC)Cc3cc(Cl)ccc3[C@@H]12	/	?	0%	/
CCOC(=O)N1CCN(/[N+]([O-])=N/Oc2ccc([N+](=O)[O-])cc2[N+](=O)[O-])CC1C (configuration not stated)	56µM*	/	/	-9%
COC(=O)C(O)(c1ccc(N=Cc2ccccc2O)c(C)c1)C(F)(F)F (configuration not stated)	-2%	0%	12%	27%
CCCCC[C@@H](/C=C/C=C\C/C=C\C/C=C\CCCC(=O)O)OO	-3%	/	-2%[2.23 µM]	11%
CCOC(=O)[C@]1(C#N)[C@@H]2C=CC(C(C)=O)=CN2[C@@H](C(N)=O)[C@@H]1c1ccsc1	0%	?	64%	40µM*	Sfp PPTase conf=?;Sfp gel assay=?
COCCn1c(SCc2ccccc2Cl)nc2c1c(=O)[nH]c(=O)n2C	-4%	?	?	-17%
CN1CC[C@@]2(C)c3cc(O)ccc3N(C)C2O1 (some centres not stated)	-22%	/	/	-28%
COc1cc2c(cc1OC)-c1c(OC)c(OC)c(C=O)c3c1[C@H](C2)N(C)CC3	8.9µM*	/	/	-8%
O=C(CN1CCOCC1)c1ccc2cc[nH]c2c1	-4%	-15%	?	50µM*
CCOC(=O)c1c(/N=C/c2c(O)n(-c3ccccc3F)c(=S)[nH]c2=O)sc2c1CCCC2	?	24µM*	?	13µM*	Sfp PPTase conf=19µM*
CC(Oc1ccc(Cl)cc1Cl)C(=O)Nc1ccc(S(=O)(=O)Nc2cnc3ccccc3n2)cc1 (configuration not stated)	-29%	13µM*	/	-8%
CN1C2c3ccccc3C3C4c5ccccc5C(C31)C(C2[N+](=O)[O-])N4C (configuration not stated)	-15%	1%	41%	30%
CN1CCN(c2ccc(N)cc2Cl)CC1	?	15µM*	8%	?
NC(=O)c1ncn(C2OC(CO)C(O)C2O)n1 (configuration not stated)	9%	/	/	56µM*	Sfp PPTase conf=83µM*;Sfp gel assay=56µM*
Nc1nc(/C(=C/CC(=O)O)C(=O)NC2C(=O)N3C(C(=O)O)=CCSC23)cs1 (configuration not stated)	50µM*	/	/	56µM*	Sfp PPTase conf=42µM*;Sfp gel assay=?
CN1CCN(c2oc(-c3ccc(COc4ccccc4)o3)nc2C#N)CC1	-8%	/	-22%	/
NC(=O)c1ccc(N=Nc2c(O)[nH]c(=O)[nH]c2=O)cc1	/	/	/	14%
CCCC[N+]12CCC(CC1)C(C(O)(c1ccccc1)c1ccccc1)C2 (configuration not stated)	1%	-1%	12%	7%
SMILES	VDR inhibitor	PLK1 PBD inh	ALOX12 inh	Sfp inh	others
CC=C(C)C(=O)N[C@@H](c1ccccc1)[C@@H](O)C(=O)O[C@H]1C[C@@]2(O)[C@@H](OC(=O)c3ccccc3)[C@@H]3[C@]4(OC(C)=O)CO[C@@H]4C[C@H](O)[C@@]3(C)C(=O)[C@H](OC(C)=O)C(=C1C)C2(C)C	/	/	-5%[57.4 µM]	/
CCc1ccc(N2C(=O)NC(=O)/C(=C/c3ccsc3)C2=O)cc1	/	/	/	50µM*
O=C1NC(=O)N(c2ccc3c(c2)OCO3)C(=O)/C1=C/c1ccc(N2CCCC2)o1	8%	71%	-17%	-9%
Nc1ccnn1C1CCNCC1	-6%	-1%	0%	18µM*	Sfp PPTase conf=?;Sfp gel assay=i
COc1ccc(CNC(=O)CCC(=O)N2C[C@H]3C[C@H](C2)c2cccc(=O)n2C3)cc1	-20%	-8%	9%	8%
COc1ccc(C(O)P(=O)(OC(C)C)OC(C)C)cc1 (configuration not stated)	-5%	-4%	162%	20%
